Compound activity (PubChem)
This is a sample that favours compounds with a hit; in the whole collection about 7.9% have one here.
KB-V1 cytotox: qHTS assay for MDR1-selective chemotherapeutics: Primary screen using the drug-selected MDR subline cells KB-V1 | KB-V1 MDR cells viability, CellTiter-Glo, 72 h | Potency, µM (top dose mostly 46.1 µM), usual class: cytotoxic | 3.4% of 400,000 active; note: % is set by controls: 0 for no effect and ±100 for the full control effect; nearly all actives have a fitted effect of over 60% in size
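Readout: CellTiter-Glo luminescence, 10 min after addition. Cells: KB-V1 MDR subline, 72 h at 37 degrees C with compound. Analysis: corrected, normalized data fitted to concentration-effect curves.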
HT1080-NT tox: qHTS for induction of synthetic lethality in tumor cells producing 2HG: qHTS for the HT-1080-NT fibrosarcoma cell line. AID 686970, 2013. 1.6% of 360,000 active. Potency, µM (doses to about 46.1 µM), for the others: at the top dose activity, negative = less viability, actives largely listed as cytotoxic. HT-1080-NT fibrosarcoma viability, CellTiter-Glo ATP luminescence, 48 h;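 note: NT is the 2HG producing partner of a matched IDH1 knockdown line; 0% = DMSO-treated cells and -100% = media-only wells without cells; nearly all actives have a fitted effect of over 55% in size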
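Luminescent CellTiter-Glo readout after 48 hours of compound exposure at 37 degrees C defined viability of HT-1080-NT cells. Activity was normalized to DMSO wells and cell-free media wells; concentration-response curves were fitted and assigned curve classes.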
KB-3-1 tox: qHTS assay for MDR1-selective chemotherapeutics: Primary screen using the parental adenocarcinoma cell KB-3-1 | KB-3-1 viability, CellTiter-Glo ATP luminescence, 72 h | Potency, µM (highest dose often 46.1 µM), most hits filed as cytotoxic | 1.4% of 400,000 active | AID 1347075, 2019; note: % is set by controls: 0 for no effect and ±100 for the full control effect; nearly all actives have a fitted effect of over 60% in size
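Here the drug-naive KB-3-1 line serves as comparator for MDR sub-line selectivity; cells received compound titrations, 72 h at 37 °C, then CellTiter-Glo readout.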
MCF10A rerep: A quantitative high throughput screen for small molecules that induce DNA re-replication in MCF 10a normal breast cells; MCF 10A DNA re-replication, Hoechst nuclear intensity, 48 h; Potency, µM (titrated, usually from 46.1 µM), inactives show at the top dose activity, positive = re-replication, most hits filed as activators; 2.9% of 350,000 active; note: % of control where 0% means no effect; nearly all actives have a fitted effect of over 50% in size
SW480 rereplic: A quantitative high throughput screen for small molecules that induce DNA re-replication in SW480 colon adenocarcinoma cells; AID 624297, 2012; SW480 DNA re-replication, Hoechst DNA content imaging, 48 h; 1.8% of 340,000 active; Potency, µM (series often up to 46.1 µM), for inactives: top-dose re-replication activation, usual class: activators; note: % of control where 0% means no effect; nearly all actives have a fitted effect of over 55% in size
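Compounds, transferred as 23 nL by pin tool, were incubated with cells for 48 hr; DNA content per nucleus was then quantified by Hoechst staining and fluorescence plate imaging.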
HT1080 IDH1KD tx: qHTS for induction of synthetic lethality in tumor cells producing 2HG: qHTS for the HT-1080-IDH1KD cell line. HT-1080 IDH1 knockdown viability, ATP luminescence, 48 h. Potency, µM (series often up to 46.1 µM), without a hit: top-dose activity, negative = toxicity, actives largely listed as cytotoxic. 2% of 360,000 active;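 note: 0% = DMSO wells and -100% = cell-free medium wells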
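Using the IDH1-knockdown HT-1080 line run in the same batch and compound series as the NT line, viability after 48 h at 37 °C was determined by CellTiter-Glo luminescence and expressed as % activity.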
Starred values were filed as active, the others as inactive; i = inactive; ? = inconclusive; . = not tested or not shown. Calls come from the whole dose curve; as a rule, active = well fitted curve in the direction sought with a large enough effect; inconclusive = small, poorly fitted or top-dose-only effect, or another doubt; inactive = no such curve, though single readings can be large; an effect the other way counts as inactive or inconclusive. Potency is the fitted concentration of half-maximal effect.

SMILES	KB-V1 cytotox	HT1080-NT tox	KB-3-1 tox	MCF10A rerep	SW480 rereplic	HT1080 IDH1KD tx
CCC(C(=O)N1CCN(c2ccccc2)CC1)n1nc(C)n2c(cc3sccc32)c1=O (stereo not given)	?	.	18.4µM*	.	.	.
Cc1csc2c(N3CCN(C(=O)c4ccc(C(C)(C)C)cc4)CC3)ncnc12	?	18.4µM*	i	?	-9.2%	?
CCSC1=C(C#N)C(c2ccccc2OC)CC(=O)N1 (stereo not given)	i	-3.7%	i	2.1%	-4.7%	-2.4%
O=S(=O)(NCC(O)c1ccccc1)c1ccc(-c2ccccn2)s1 (stereo not given)	?	-6.3%	i	?	23.1µM*	-17.8%
COc1ccc(O)c(-c2nc(N)nc(N)n2)c1	i	-12.6%	?	7.31µM*	?	-9.6%
O=C1/C(=C/c2cccs2)NC(=S)N1C1CC1	i	1.3%	i	0.9%	18.4µM*	-2.6%
COc1ccc(CN2CCN(c3cc(C)nc4c5c(C)cc(C)nc5nn34)CC2)cc1F	2.31µM*	-4.0%	i	4.4%	8.7%	9.9%
COCCNc1c2c(nc3c(-c4ccccc4)c(C)nn13)CCCC2	?	?	i	24.3%	3.8%	?
Cc1ccnc2nc(C(=O)OCC(=O)NC3CCC(C)CC3)nn12 (stereo not given)	i	5.6%	i	-4.2%	-4.4%	19.8%
CC(C)c1ccc(/C=N/NC(=O)CN(c2cccc(Cl)c2Cl)S(C)(=O)=O)cc1	?	18.4µM*	?	?	?	20.6µM*
CCc1ccc(NC2=CC(=O)C(=O)c3ccccc32)cc1	16.4µM*	-2.8%	18.4µM*	9.2µM*	7.31µM*	-3.0%
COc1ccc(CCNC(=O)CSc2nnnn2-c2cccc(C(C)=O)c2)cc1OC	i	.	?	.	.	.
Cc1cc(C)n2c(SCCO)nnc2n1	i	12.3%	i	-4.1%	1.8%	22.4%
CCc1nn(CCCC(=O)NCc2ccc(OC(C)C)cc2)c(=O)c2cc3occc3n12	?	11.6µM*	7.31µM*	?	?	10.3µM*
Cc1[nH]n(-c2ccccc2)c(=O)c1C(=O)c1cccc(F)c1	?	?	?	11.8%	-8.0%	-3.7%
C=CCc1ccc(OCCCN2CCCC(C)C2)c(OC)c1 (stereo not given)	?	5.5%	i	16.1%	?	-13.4%
CCCN1CCC(=NNc2ccc(S(=O)(=O)N3CCOCC3)cc2[N+](=O)[O-])CC1	7.31µM*	?	4.61µM*	7.31µM*	7.31µM*	14.6µM*
CN(C)c1ccc(C(=O)C(O)c2ccccc2)cc1 (stereo not given)	i	5.0%	i	1.4%	-1.4%	2.9%
COc1ccccc1CCn1cnc(Cc2ccccc2)c1C(C)C	13µM*	?	?	.	.	?
COc1cc2ccnc(Cc3cccc(OC)c3OC)c2cc1OC	2.06µM*	-14.0%	7.31µM*	?	4.2%	-28.7%
CC(=O)N(c1ccccc1)C1CCCC1	i	0.6%	i	1.1%	-13.5%	0.5%
C=CCn1c(SCC(=O)c2[nH]c(C)c(C(=O)OCC)c2C)nc2scc(-c3ccc(OC)c(OC)c3)c2c1=O	?	5.2%	i	3.26µM*	13µM*	21.4%
C#CCNC(=O)C1=C[C@H](C(C)(C)C)C[C@H](OCc2ccc(CO)cc2)O1	i	2.9%	i	18.4µM*	-24.9%	?
COc1ccc(/C=N/N2C(=N)SCC2=O)cc1	2.59µM*	2.4%	7.31µM*	12.9%	-0.3%	1.1%
COc1ccc(C)cc1NC(=O)CN1C(=O)C2CC=CCC2C1=O (stereo not given)	i	3.8%	i	10.5%	-3.2%	4.1%
SMILES	KB-V1 cytotox	HT1080-NT tox	KB-3-1 tox	MCF10A rerep	SW480 rereplic	HT1080 IDH1KD tx
NC(=S)N/N=C\c1ccc(-c2cccc(Cl)c2Cl)o1	1.3µM*	-29.1%	5.8µM*	?	-0.2%	-14.4%
CCOC(=O)c1[nH]c(C)c(C(=O)N2CCc3ccccc32)c1C	0.326µM*	?	0.326µM*	0.411µM*	0.517µM*	1.03µM*
O=C(COC(=O)CCN1C(=O)c2cccc([N+](=O)[O-])c2C1=O)NC1CCS(=O)(=O)C1 (stereo not given)	i	1.2%	i	0.6%	11.7%	-2.3%
CCC(=O)NC(=S)Nc1cccc(NC(=O)CC)c1	i	1.8%	i	3.2%	-7.0%	-1.0%
COc1cccc(C(=O)C2CCCN(Cc3cccn3-c3cccnc3)C2)c1 (stereo not given)	i	-3.1%	i	-21.6%	25.5%	-3.3%
Cc1cc(S(=O)(=O)NCC(C)C)ccc1OCC(=O)NCC1CCCO1 (stereo not given)	20.6µM*	7.1%	i	8.3%	?	2.8%
COc1ccc(NC(=O)CSc2ccc3nnc(-c4cccnc4)n3n2)cc1	i	18.4%	i	-1.2%	6.3%	-3.5%
O=S(=O)(c1ccc(N2CCN(S(=O)(=O)c3ccc4c(c3)OCCO4)CC2)nc1)N1CCCC1	8.2µM*	-11.6%	?	17.7%	0.3%	-14.3%
C=CCNc1nnc(Cc2ccc(F)cc2)c(=O)[nH]1	i	0.1%	i	-1.0%	2.7%	5.4%
O=c1[nH]c2ccccc2nc1/C=C/c1ccccc1	i	-1.2%	i	3.66µM*	?	-3.8%
Cc1[nH]nc(C(F)(F)F)c1N=NN1CCOCC1	?	?	?	3.66µM*	?	?
CN(C)CCOC(=O)C12CC3CC(CC(C3)C1)C2	i	3.0%	i	-17.5%	-4.9%	0.6%
Cc1ccc(CSc2nc3sc(C)c(C)c3c(=O)n2Cc2ccco2)cc1	i	6.4%	i	-0.8%	-12.0%	2.8%
O=C(CSC1=Nc2ccccc2C2CC=NN12)Nc1ccc(F)cc1Cl (stereo not given)	?	-5.9%	i	?	8.2%	-7.9%
Cn1c(-c2ccc(CN3CCCCC3)o2)nc2ccccc21	i	6.1%	i	2.9%	-4.1%	9.4%
COc1ccccc1N1CCN(C(=O)c2cccc(S(=O)(=O)N3c4ccccc4CC3C)c2)CC1 (stereo not given)	3.66µM*	?	i	?	20.7%	?
